From PubChem BioAssay (EPA / NIEHS)
More than one record can exist for a structure, and the calls need not agree. Calls of active or inactive are those of the source. The calls were made as follows: active = hit-call score of the fitted dose curve at least 0.9, where 1 is the maximum; inactive = score below 0.9.

Tests used:
[1] = read-out: TIMP metallopeptidase inhibitor 2 (TIMP2), TIMP2 (gene 7077); assay: BSK_KF3CT_TIMP2: BioMAP Diversity Plus: KF3CT Assay for TIMP metallopeptidase inhibitor 2 (TIMP2) Biomarker Activity (AID 2283071); conditions: primary human keratinocytes with fibroblasts; actives raise or lower the signal
Summary of the method: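 Keratinocyte–fibroblast co-culture, 24 h exposure; TIMP-2 ELISA, DMSO-normalised bidirectional fit. Parallel SRB (0.1%, TCA-fixed, 560 nm) total-protein staining gauges cytotoxicity.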

[2] = read-out: C-C motif chemokine 2 (Homo sapiens) (UniProt P13500); assay: BSK_KF3CT_MCP1: BioMAP Diversity Plus: KF3CT Assay for Monocyte Chemoattractant Protein 1 (MCP1/CCL2) Biomarker Activity (AID 2283073); conditions: primary human keratinocytes with fibroblasts; actives raise or lower the signal
Summary of the method: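 Keratinocytes and foreskin fibroblasts were co-cultured, dosed with chemical, and sampled 24 h later. MCP-1 was quantified by ELISA, and the endpoint was analyzed with bidirectional fitting using DMSO as negative control.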

[3] = read-out: Matrix Metallopeptidase 9 (MMP9), MMP9 (gene 4318); assay: BSK_KF3CT_MMP9: BioMAP Diversity Plus: KF3CT Assay for Matrix Metallopeptidase 9 (MMP9) Biomarker Activity (AID 2283074); conditions: primary human keratinocytes with fibroblasts; actives raise or lower the signal;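 as to AC50: MMP9 protein level quantified by ELISA in the co-culture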
Summary of the method: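 Human keratinocyte and foreskin fibroblast co-culture exposed to chemicals for 24 h; MMP9 biomarker measured by ELISA, bidirectional fitting relative to DMSO; cytotoxicity tracked by SRB total protein staining in parallel cultures.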

[4] = read-out: urokinase plasminogen activator (uPA), PLAU (gene 5328); assay: BSK_KF3CT_uPA: BioMAP Diversity Plus: KF3CT Assay for urokinase plasminogen activator (uPA) Biomarker Activity (AID 2283075); conditions: primary human keratinocytes with fibroblasts; actives raise or lower the signal
Summary of the method: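 Primary human keratinocyte/foreskin fibroblast co-culture exposed to chemical; uPA measured by ELISA at 24 h. Bidirectional fit versus DMSO, with parallel SRB total-protein staining for cytotoxicity.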

CD40, CD40 (gene 958) [5] = assay: BSK_LPS_CD40: BioMAP Diversity Plus: LPS Assay for CD40 Biomarker Activity (AID 2283076); conditions: primary human HUVEC with PBMC; actives raise or lower the signal
Summary of the method: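 CD40 signal, measured by ELISA, is fitted in both directions relative to DMSO vehicle. The system is an LPS-driven human vascular primary co-culture of endothelial cells and PBMC, sampled 24 h after compound addition.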

[6] = read-out: E-selectin (Homo sapiens) (UniProt P16581); assay: BSK_LPS_Eselectin: BioMAP Diversity Plus: LPS Assay for Eselectin Biomarker Activity (AID 2283077); conditions: primary human HUVEC with PBMC; actives raise or lower the signal
Summary of the method: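 Signal of E-selectin, detected by ELISA, served as the endpoint; cells were umbilical vein endothelium with PBMC, read 24 h after treatment. DMSO defined baseline, and both increases and decreases were fitted.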

[7] = read-out: Interleukin-8 (IL8), CXCL8 (gene 3576); assay: BSK_LPS_IL8: BioMAP Diversity Plus: LPS Assay for Interleukin-8 (IL8) Biomarker Activity (AID 2283078); conditions: primary human HUVEC with PBMC; actives raise or lower the signal
Summary of the method: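 Endothelial cells and PBMC from human donors are co-cultured, treated with chemicals and LPS, then assayed for IL-8 by ELISA after 24 h. Parallel SRB staining (0.1% SRB after 10% TCA fixation, 560 nm) flags cytotoxicity.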

[8] = BSK_LPS_SRB: Viability Assessment in the BioMAP Diversity Plus: LPS Assay (AID 2283079); conditions: primary human HUVEC with PBMC;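 also: total protein by sulforhodamine B absorbance as a cytotoxicity measure; measured one day after compound addition; fitted in both directions against DMSO so loss or gain of signal counts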
Summary of the method: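 Overt cytotoxicity was gauged by sulforhodamine B total-protein staining in a primary human vascular endothelial and mononuclear cell co-culture 24 h post-dosing. Activity was fitted in both directions relative to DMSO.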

[9] = read-out: Interleukin-1 alpha (IL1a), IL1A (gene 3552); assay: BSK_LPS_IL1a: BioMAP Diversity Plus: LPS Assay for Interleukin-1 alpha (IL1a) Biomarker Activity (AID 2283080); conditions: primary human HUVEC with PBMC; actives raise or lower the signal
Summary of the method: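 Measured: IL-1 alpha via ELISA at 24 h in LPS-activated human umbilical vein endothelium–PBMC co-culture. Baseline: DMSO, bidirectional fitting.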

[10] = read-out: Monocyte Chemoattractant Protein-1 (MCP1), CCL2 (gene 6347); assay: BSK_LPS_MCP1: BioMAP Diversity Plus: LPS Assay for Monocyte Chemoattractant Protein-1 (MCP1) Biomarker Activity (AID 2283081); conditions: primary human HUVEC with PBMC; actives raise or lower the signal;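 as to AC50: secreted MCP-1 protein quantified by ELISA in culture supernatant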
Summary of the method: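 LPS-stimulated HUVEC/PBMC co-culture; chemical, 24 h; MCP-1 by ELISA; bidirectional fit vs DMSO; cytotoxicity via SRB (0.1% stain, 10% TCA fix, 560 nm) in parallel wells.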

[11] = read-out: Macrophage colony-stimulating factor (MCSF), CSF1 (gene 1435); assay: BSK_LPS_MCSF: BioMAP Diversity Plus: LPS Assay for Macrophage colony-stimulating factor (MCSF) Biomarker Activity (AID 2283083); conditions: primary human HUVEC with PBMC; actives raise or lower the signal
Summary of the method: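 Compound is added to a human vascular primary co-culture of umbilical vein endothelium and blood mononuclear cells. After 24 h, M-CSF is quantified by ELISA. Signal changes are fitted in both directions against DMSO.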

[12] = read-out: Tissue Factor, F3 (gene 2152); assay: BSK_LPS_TissueFactor: BioMAP Diversity Plus: LPS Assay for Tissue Factor Biomarker Activity (AID 2283084); conditions: primary human HUVEC with PBMC; actives raise or lower the signal
Summary of the method: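 In this co-culture system of umbilical vein endothelium with PBMC, stimulated with LPS, cell-surface CD142 is detected by ELISA at 24 h. Endpoint values derive from bidirectional fitting, DMSO serving as baseline.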

[13] = read-out: Vascular cell adhesion molecule 1 (VCAM1), VCAM1 (gene 7412); assay: BSK_LPS_VCAM1: BioMAP Diversity Plus: LPS Assay for Vascular cell adhesion molecule 1 (VCAM1) Biomarker Activity (AID 2283086); conditions: primary human HUVEC with PBMC; actives raise or lower the signal
Summary of the method: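 Primary human vascular co-culture (umbilical vein endothelium plus PBMC) stimulated with LPS received chemical; 24 h later VCAM-1 was read by ELISA. Overt cytotoxicity was assessed by sulforhodamine B staining of parallel cultures at the same time point.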

CD40, CD40 (gene 958) [14] = assay: BSK_SAg_CD40: BioMAP Diversity Plus: SAg Assay for CD40 Biomarker Activity (AID 2283088); conditions: primary human HUVEC with PBMC; actives raise or lower the signal
Summary of the method: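 Fluorescence ELISA read-out of CD40 from umbilical vein endothelium plus peripheral blood mononuclear cells, sampled 24 h after dosing. Values come from bidirectional curve fitting with DMSO as baseline.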

CD69, CD69 (gene 969) = assay: BSK_SAg_CD69: BioMAP Diversity Plus: SAg Assay for CD69 Biomarker Activity (AID 2283089); conditions: primary human HUVEC with PBMC; actives raise or lower the signal;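 as to AC50: cell surface CD69 protein quantified by ELISA with fluorescence detection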
Summary of the method: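 Values derive from bidirectional fitting relative to DMSO vehicle. Cells: umbilical vein endothelium plus peripheral blood mononuclear cells, treated 24 h before fluorescent ELISA for CD69.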

[15] = read-out: Monocyte Chemoattractant Protein-1 (MCP1), CCL2 (gene 6347); assay: BSK_SAg_MCP1: BioMAP Diversity Plus: SAg Assay for Monocyte Chemoattractant Protein-1 (MCP1) Biomarker Activity (AID 2283090); conditions: primary human HUVEC with PBMC; actives raise or lower the signal
Summary of the method: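 MCP-1 levels in the endothelial–PBMC SAg co-culture were quantified by ELISA at 24 h post-dosing; both increases and decreases versus DMSO scored. Cytotoxicity monitored by SRB total protein in parallel cultures.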

[16] = read-out: E-selectin (Homo sapiens) (UniProt P16581); assay: BSK_SAg_Eselectin: BioMAP Diversity Plus: SAg Assay for Eselectin Biomarker Activity (AID 2283091); conditions: primary human HUVEC with PBMC; actives raise or lower the signal
Summary of the method: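 Primary human endothelial cells and peripheral blood mononuclear cells were co-cultured and exposed to chemical for 24 hours. E-selectin levels were then quantified by ELISA, with bidirectional curve fitting normalised to DMSO controls.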

Measured: AC50

Chain of E-selectin (Homo sapiens) (P16581 whole entry, looked up): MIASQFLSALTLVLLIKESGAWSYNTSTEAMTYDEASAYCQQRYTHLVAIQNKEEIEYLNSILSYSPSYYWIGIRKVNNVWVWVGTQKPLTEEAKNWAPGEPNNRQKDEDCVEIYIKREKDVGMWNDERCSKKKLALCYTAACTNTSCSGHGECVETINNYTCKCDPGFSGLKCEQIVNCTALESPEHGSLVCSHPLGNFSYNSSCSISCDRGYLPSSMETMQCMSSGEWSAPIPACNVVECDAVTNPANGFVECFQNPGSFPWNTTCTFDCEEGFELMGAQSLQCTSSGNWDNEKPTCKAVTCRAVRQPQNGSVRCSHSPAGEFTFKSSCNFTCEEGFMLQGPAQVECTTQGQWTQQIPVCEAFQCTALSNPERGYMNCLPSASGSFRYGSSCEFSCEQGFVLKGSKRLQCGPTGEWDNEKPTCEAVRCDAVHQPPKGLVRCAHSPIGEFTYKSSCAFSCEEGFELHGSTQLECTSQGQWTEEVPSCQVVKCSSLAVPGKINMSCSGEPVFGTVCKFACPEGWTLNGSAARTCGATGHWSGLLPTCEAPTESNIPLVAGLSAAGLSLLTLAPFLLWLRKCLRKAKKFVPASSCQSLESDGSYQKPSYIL

CN(c1nccc(=O)[nH]1)C1CCN(c2nc3ccccc3n2Cc2ccc(F)cc2)CC1
inactive: [1] | [2] | [3] | [4] | CD40, CD40 (gene 958) [5] | [6] | [7] | [8] | [9] | [10] | [11] | [12] | [13] | CD40, CD40 (gene 958) [14] | CD69, CD69 (gene 969) | [15] | [16]

Clc1cc(Cl)c(-c2c(Cl)c(Cl)cc(Cl)c2Cl)cc1Cl
active: [1] 6.63 µM | [2] 10 µM | [3] 8.51 µM | [4] 10 µM | CD40, CD40 (gene 958) [5] 10 µM | [6] 8.81 µM | [9] 12.5 µM | [11] 1.98 µM | [13] 3.5 µM | CD40, CD40 (gene 958) [14] 16.3 µM | CD69, CD69 (gene 969) 10 µM
inactive: [7] | [8] | [10] | [12] | [15]

CCCCCCCCCCCCCCCC(=O)OC/C=C(C)/C=C/C=C(C)/C=C/C1=C(C)CCCC1(C)C
active: [3] 0.125 µM | [13] 20 µM | CD69, CD69 (gene 969) 20 µM
inactive: [1] | [2] | [4] | CD40, CD40 (gene 958) [5] | [6] | [7] | [8] | [9] | [10] | [11] | [12] | CD40, CD40 (gene 958) [14] | [15]

CS(=O)(=O)c1ccc(C2=C(c3ccccc3)C(=O)OC2)cc1
inactive: [1] | [2] | [3] | [4] | CD40, CD40 (gene 958) [5] | [6] | [7] | [9] | [10] | [11] | [12] | [13] | CD40, CD40 (gene 958) [14] | CD69, CD69 (gene 969) | [15]
active: [8] 1.98 µM

COc1ccc(OC)c(N=Nc2c(O)ccc3ccccc23)c1
active: [1] 7.85 µM | [3] 4.27 µM | [4] 7.69 µM | CD40, CD40 (gene 958) [5] 3.84 µM | [6] 20 µM | [9] 6.45 µM | [10] 8.02 µM | [11] 20 µM | [12] 20 µM | [13] 20 µM | CD40, CD40 (gene 958) [14] 3.97 µM
inactive: [2] | [7] | [8] | CD69, CD69 (gene 969) | [15]

CC(C=O)Cc1ccc(C(C)(C)C)cc1 (stereo not given)
inactive: [2] | [7] | [10] | [11] | [12] | [13] | CD40, CD40 (gene 958) [14] | CD69, CD69 (gene 969) | [15] | [16]
active: [1] 32.4 µM | [3] 36.7 µM | [4] 31 µM | CD40, CD40 (gene 958) [5] 27.2 µM | [6] 31.4 µM | [8] 32.6 µM | [9] 35.8 µM

CCOC(=O)C(C#N)=C(c1ccccc1)c1ccccc1
inactive: [1] | [2] | [3] | [4] | CD40, CD40 (gene 958) [5] | [6] | [7] | [8] | [9] | [10] | [11] | [12] | [13] | CD40, CD40 (gene 958) [14] | CD69, CD69 (gene 969) | [15]
active: [15] 20 µM

COc1ccc(CCN2CCC(Nc3nc4ccccc4n3Cc3ccc(F)cc3)CC2)cc1
active: [3] 5 µM | [8] 5 µM | CD69, CD69 (gene 969) 5 µM
inactive: [1] | [2] | [4] | CD40, CD40 (gene 958) [5] | [6] | [7] | [9] | [10] | [11] | [12] | [13] | CD40, CD40 (gene 958) [14] | [15]

O=CN1CCOCC1
inactive: [1] | [2] | [3] | [4] | CD40, CD40 (gene 958) [5] | [6] | [7] | [8] | [9] | [10] | [11] | [12] | [13] | CD40, CD40 (gene 958) [14] | CD69, CD69 (gene 969) | [15]

CC=Cc1ccc(OCC)c(O)c1
inactive: [1] | [2] | [3] | [4] | CD40, CD40 (gene 958) [5] | [6] | [8] | [9] | [10] | [11] | [12] | [13] | CD40, CD40 (gene 958) [14] | CD69, CD69 (gene 969) | [15] | [16]

CC(=O)c1c(C)c([N+](=O)[O-])c(C(C)(C)C)c([N+](=O)[O-])c1C
inactive: [1] | [2] | [3] | [4] | CD40, CD40 (gene 958) [5] | [6] | [7] | [8] | [9] | [10] | [11] | [12] | [13] | CD40, CD40 (gene 958) [14] | CD69, CD69 (gene 969) | [15]

CS(=O)(=O)OCCCCOS(C)(=O)=O
inactive: [1] | [2] | [3] | [4] | CD40, CD40 (gene 958) [5] | [6] | [7] | [8] | [9] | [10] | [11] | [12] | [13] | CD40, CD40 (gene 958) [14] | CD69, CD69 (gene 969) | [15]
